Compound activity as filed in PubChem BioAssay.
Most compounds without a hit are left out; they make up all but 2.6% or so of the library.
CF NFkB inh: blocks PAF-induced NF-kB reporter in cystic fibrosis cells; AID 588850; inhibition, % at 5 µM; KKLEB NF-kB-GFP reporter, GFP fluorescence overnight; 360,000 compounds, 0.86% hits;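 active means at least 50% inhibition at 5 µM, scaled per plate between neutral and stimulator controls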;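 further: PAF is a Pseudomonas aeruginosa culture filtrate used as stimulus; plate controls were PAF-stimulated DMSO wells for no effect and unstimulated DMSO wells for full effect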
LGR2 inh: blocks bursicon-induced cAMP signaling via Drosophila LGR2 | inhibition, % at 9.99 µM | HEK293 LGR2, CRE-luciferase, bursicon-stimulated, 4 h | 380,000 compounds, 0.35% hits;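 active means drop in luminescence signal, shown as inhibition above about 50% in the replicate tests, limit read from the data, passing the limit was not always enough; inconclusive means probably only some replicates passing the limit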;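 further: agonist challenge used bursicon conditioned medium at about half maximal strength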
KKLEB cytotox: counter-screen for CF NF-kB inhibitors: cytotoxicity; KKLEB CF airway cells viability, ATPlite luminescence, overnight; stronger effect = lower value; cells stimulated with P. aeruginosa culture filtrate; activity change (cytotoxicity), % at 5 µM; 360,000 compounds, 0.36% hits;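 active means corrected activity change at or below -50% at 5 µM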
EWS-Fli inh: blocks EWS/Fli oncoprotein-driven transcription | A673 NR0B1-luciferase reporter, viability-normalised | inhibition, % at 12.6 µM | 350,000 compounds, 0.67% hits;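 active means mean inhibition of at least 50% after viability correction, with every replicate also passing that limit; inconclusive means mean reaches 50% but only one of two replicates passes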;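 further: firefly luciferase signal divided by Alamar Blue viability fluorescence both relative to DMSO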
TWEAK-Fn14 inh: blocks TWEAK-Fn14 interaction in a reporter cell assay. AID 1159606. inhibition, % at 10 µM. 360,000 compounds, 2% hits. TWEAK-stimulated Fn14 reporter cells, luciferase luminescence, 8 h; in the data active means inhibition above about 50%
TROY NFkB inh: blocks TROY-dependent signaling in reporter cells. Q293 LMP1-TROYcd NF-kB luciferase reporter, 4 h. inhibition, % at 10 µM. 360,000 compounds, 0.98% hits. AID 1347056;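 active means compounds whose plate-normalised and pattern-corrected inhibition of the luciferase reporter signal at the single screening dose is 50% or more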
An asterisk follows results filed as active; ? = inconclusive; · = no result given.

SMILES	CF NFkB inh	LGR2 inh	KKLEB cytotox	EWS-Fli inh	TWEAK-Fn14 inh	TROY NFkB inh
COc1ccc(C2(C(=O)Nc3ccccc3)CCOCC2)cc1	-10	-9	5	5	67*	2
O=C(Nc1ccc(F)cc1)N1CCCCN2[C@@H](CO)[C@H](c3ccc(C#Cc4ccccc4)cc3)[C@@H]2C1	·	11	·	60*	·	·
Oc1ccc2ccccc2c1C=NNc1ccccn1	77*	-1	-81*	-24	16	-44
O=C(Nc1ccccc1)N1CC(=O)N2[C@H](CO)[C@H](c3ccc(C#CC4CCCC4)cc3)[C@@H]2C1	·	18	·	-5	·	·
CC1CCC2(CC1)NC(=O)N(CC(=O)NC(=O)Nc1ccc3c(c1)OCCO3)C2=O (stereo unspecified)	-17	-8	12	-10	50*	31
COC(CN(C)C(C(=O)NC1CCCCC1)c1ccccc1)OC (stereo unspecified)	-9	-2	6	-7	81*	-11
O=c1c2ccccc2sn1-c1ccccc1	1	·	-13	·	-10	-61
O=S(Cc1ccc(Br)cc1)Cc1nnc(SCc2ccc(Cl)cc2)n1-c1ccccc1 (stereo unspecified)	8	·	-5	·	55*	31
COc1ccc(-n2sc3c(c2=S)-c2cc(OC)ccc2NC3(C)C)cc1	9	·	-8	·	0	9
Cc1csc2nc(CNC(=O)c3cccc(C(F)(F)F)c3)cn12	3	·	-3	·	97*	·
COc1ccccc1-c1c(C)nn2c(-c3ccccc3)cc(C)nc12	6	-7	-7	5	26	29
O=C(O)c1ccccc1NC(=O)C1CCCO1 (stereo unspecified)	2	·	-7	·	0	-9
Cc1nn(C2CCS(=O)(=O)C2)c(Cl)c1/C=C/C(=O)OCC(=O)c1c[nH]c2ccccc12 (stereo unspecified)	-36	10	16	16	38	37
CCOC(=O)C1=C(c2ccccc2)NC(=O)NC1c1ccc(O)c(OCC)c1 (stereo unspecified)	16	-4	6	-5	-12	6
Cc1ccc(C(=O)CSc2nccn2-c2ccccc2)cc1	-1	·	0	·	4	51*
c1ccc(OCCCCn2cnc3ccccc32)cc1	-1	·	2	·	74*	·
CCCCOc1ccc(C(O)C(CN2CCCCC2)c2ccccc2)cc1 (stereo unspecified)	15	26	-6	1	-24	-8
O=C(NC1=NCCS1)C1COc2ccccc2O1 (stereo unspecified)	5	·	-14	·	106*	86*
C[C@H]1CN([C@@H](C)CO)C(=O)c2cc(C#CC3(O)CCCC3)cnc2O[C@@H]1CN(C)C(=O)C1CCCCC1	·	-4	·	5	·	·
COc1ccc(C2C(C(=O)Nc3cc(OC)c(OC)c(OC)c3)c3ccccc3C(=O)N2C)cc1 (stereo unspecified)	34	4	-19	60*	1	13
CCCCC#Cc1ccc2c(c1)COc1c3ccccc3nn1-2	14	·	2	-98	11	-45
CCCNC(=O)N1[C@@H]2c3ccc(-c4ccc(OC)cc4)c(=O)n3C[C@H]1[C@H](CO)[C@H]2C(=O)NC1CCC1	·	11	·	-1	·	·
COc1ccc(S(=O)(=O)N(C)C[C@H]2Oc3c(NC(=O)Nc4ccc(F)cc4)cccc3C(=O)N([C@H](C)CO)C[C@@H]2C)cc1	·	2	·	-8	·	·
c1ccc(Cn2c(-c3ccco3)nc3nc4ccccc4nc32)cc1	-3	·	4	·	-8	5
O=C(CCl)N(CCc1ccccc1)CCc1ccccc1	66*	-1	-50*	59*	9	1
SMILES	CF NFkB inh	LGR2 inh	KKLEB cytotox	EWS-Fli inh	TWEAK-Fn14 inh	TROY NFkB inh
O=C(/C=C/c1ccccc1)NC(NC(=S)Nc1ccc(Cl)cc1)C(Cl)(Cl)Cl (stereo unspecified)	2	·	-2	·	67*	42
Cc1cc(C)n(-c2ccc(C(=O)Nc3ccc4c(c3)OCCO4)cc2)n1	13	·	-5	·	19	-24
CCCCNC(=S)NCC(c1ccccc1)c1c[nH]c2ccccc12 (stereo unspecified)	-9	-7	10	4	18	14
CCOc1ccc(S(=O)(=O)Nc2cc(SCC(=O)O)c(O)c3ccccc23)cc1	91*	19	-40	5	32	54*
NC1=NC(=O)/C(=C\c2cccnc2)S1	52*	·	2	-10	41	28
O=C(c1ccc(S(=O)(=O)N2CCCCC2)cc1)N1CCN(CCN2C(=O)c3cccc4cccc(c34)C2=O)CC1	-27	77*	-10	0	54*	51*
CC(=O)Nc1ccc2c(c1)C(=O)N(C)[C@H]1CC[C@@H](CC(=O)NCc3ccccc3Cl)O[C@@H]1CO2	·	6	·	6	·	·
Cc1ccc(NC(=S)Nc2ccc3cn[nH]c3c2)cc1C	20	-6	2	·	-24	-11
CCC(=O)N1CCN(c2ccc(Cl)cc2NC(=O)c2ccc([N+](=O)[O-])o2)CC1	6	-3	-12	27	9	-5
COc1ccccc1NC(=O)/C(=C\c1cccnc1)NC(=O)c1ccccc1	-6	-1	3	5	-12	1
COCC(=O)Nc1ccc2c(c1)[C@H]1C[C@H](CC(=O)NC3CCCC3)O[C@H](CO)[C@H]1O2	·	-6	·	-3	·	·
COc1cc2c(cc1OC)-c1cc(Nc3ccc4c(c3)OCCO4)nc(=O)n1CC2	27	·	-12	·	86*	79*
COc1ccc(-n2ncc3c(NCCCN4CCOCC4)ncnc32)cc1	-12	-18	-7	·	74*	59*
O=C(N/N=C\c1ccccn1)c1ccccc1O	-11	·	5	-5	-9	-25
O=C(NCc1cccs1)C1Cc2c(-c3ccc(Cl)cc3)ccnc2O1 (stereo unspecified)	31	·	-18	70*	-22	16
O=C(/C=C/c1cccnc1)/C=C/c1cccnc1	75*	15	3	73*	101*	72*
CC(C)(C)c1ccc(C(=O)NCCC(=O)Nc2ccc3c(c2)OCCO3)cc1	-18	-7	16	5	67*	65*
COc1ccc(/C=C2/CSC/C(=C/c3ccc(OC)c(OC)c3)C2=O)cc1OC	93*	26	-92*	66*	92*	15
N#Cc1ccc(NC(=O)Nc2ccc(Cl)cc2)cc1	22	·	-6	·	63*	26
